Results from PubChem BioAssay (NCATS).
Records with an inconclusive call do not appear. A call without a number means that no potency is given here. The source made the active and inactive calls. Unless noted, calls follow the shape of the dose curve; as a rule, active = well fitted curve in the direction sought with a large enough effect; inconclusive = small, poorly fitted or top-dose-only effect, or another doubt; inactive = no such curve, though single readings can be large; an effect the other way counts as inactive or inconclusive.

How the values were obtained:
[1] = Primary qHTS for inhibitors of La Crosse Virus (LACV) - induced cell death in SH-SY5Y cells (AID 1508616);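 also: top concentration of the series differs between compounds; higher means more rescue of cells from virus-induced death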
How it was run: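 SH-SY5Y, 6000 cells/well; cpd via pin tool in DMSO; LACV 0.01 MOI; 6 d 37C 5% CO2; ATPLite, 5 min RT; luminescence normalized to ±virus DMSO controls.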

[2] = molecular target: Calcium and integrin-binding protein 1 (Homo sapiens) (UniProt Q99828); experiment: Primary qHTS for Identification of Calcium Integrin Binding Protein 1 (CIB1) Competitor (AID 1508620);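 also: GST tagged CIB1 binding a fluorescein labelled alphaIIb integrin peptide tracer; top concentration of the series differs between compounds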
How it was run: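 CIB1-GST (1 uM final) and compound incubated 15 min at room temperature before adding FITC-alphaIIb peptide tracer (100 nM final). Competition for binding read by fluorescence polarization (ex 480, em 540) after another 15 min at room temperature.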

[3] = Primary qHTS for small molecule stabilizers of the endoplasmic reticulum resident proteome: Secreted ER Calcium Modulated Protein (SERCaMP) assay (AID 1508630)
How it was run: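 The SH-SY5Y reporter protocol was run at 3 concentrations up to 38.3 uM (primary) or 11 concentrations (follow-up): 16 h compound, 100 nM thapsigargin for 4 h, then extracellular luciferase luminescence.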

[4] = A High-Content qHTS Against Drug Library for the Identification of Small Molecules that Inhibit DYT1 Early Onset Primary Dystonia-Associated Cell Pathology (AID 1645839; calls by dose curve; also: potency is read from the fitted curve at half-maximal effect)
How it was run: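 High-content imaging quantified EGFP-TorsinA mislocalization in HEK293-derived cells inducibly expressing DYT1 mutant torsinA, after 48 h exposure to compound given together with tetracycline induction. Cell count served as a toxicity channel alongside %pathology.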

[5] = molecular target: Cytochrome P450 2C9 (Homo sapiens) (UniProt P11712); experiment: Cytochrome P450 family 2 subfamily C member 9 (CYP2C9) small molecule antagonists: luciferase biochemical (cell-free) qHTS assay (AID 1645842; active = well fitted curve in the direction sought with a large enough effect in the repeat runs; an effect the other way counts as inactive or inconclusive; also: nearly all actives have a fitted effect of over 55% in size; also: potency is read from the fitted curve at half-maximal effect)
How it was run: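 P450-Glo CYP2C9 system: proluciferin substrate with enzyme in mix containing 0.4% BSA, 10 min at room temperature, then NADPH regeneration solution added and incubated 1 h at 37C. Detection reagent stopped reaction; luminescence read after 20 min as RLU.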

[6] = Primary qHTS for inhibitors of nuclear receptor binding SET domain protein 2 (NSD2) in an isogenic RCH-ACV NSD2 p.E1099K mutant (9B) (AID 1645876); also: nearly all actives have a fitted effect of over 70% in size; also: potency is read from the fitted curve at half-maximal effect
[7] = Primary qHTS for inhibitors of nuclear receptor binding SET domain protein 2 (NSD2) in an RCH-ACV wild type WT cells (2C) (AID 1645877); also: nearly all actives have a fitted effect of over 70% in size; also: potency is read from the fitted curve at half-maximal effect
[8] = molecular target: Cytochrome P450 2D6 (Homo sapiens) (UniProt P10635); experiment: Cytochrome P450 family 2 subfamily D member 6 (CYP2D6) small molecule antagonists: luciferase biochemical (cell-free) qHTS assay (AID 1645840; active = well fitted curve in the direction sought with a large enough effect in the repeat runs; an effect the other way counts as inactive or inconclusive; also: nearly all actives have a fitted effect of over 55% in size; also: potency is read from the fitted curve at half-maximal effect)
How it was run: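 P450-Glo CYP2D6 system: proluciferin substrate converted by enzyme to luciferin, read by luminescence proportional to activity. Enzyme-substrate mix with compound 10 min at room temperature, then NADPH regeneration 1 h before detection reagent.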

[9] = molecular target: Rap guanine nucleotide exchange factor 3 (Homo sapiens) (UniProt O95398); experiment: Confirmatory qHTS for agonist of cAMP-regulated guanine nucleotide exchange factor 3 (EPAC1) (AID 1645881);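 also: EPAC1 catalysed release of BODIPY-GDP from Rap1B seen as fluorescence loss; nearly all actives have a fitted effect of over 75% in size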
[10] = molecular target: Rap guanine nucleotide exchange factor 4 (Homo sapiens) (UniProt Q8WZA2); experiment: Confirmatory qHTS for agonist of cAMP-regulated guanine nucleotide exchange factor 4 (EPAC2) (AID 1645884);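 also: nucleotide exchange releases bodipy-GDP from Rap1 and this lowers its fluorescence; nearly all actives have a fitted effect of over 65% in size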
[11] = molecular target: Rap guanine nucleotide exchange factor 4 (Homo sapiens) (UniProt Q8WZA2); experiment: Confirmatory qHTS for antagonist of cAMP-regulated guanine nucleotide exchange factor 4 (EPAC2) (AID 1645885); also: potency is read from the fitted curve at half-maximal effect; nearly all actives have a fitted effect of over 25% in size

Cytochrome P450 2D6 (Homo sapiens), sequence (P10635 whole entry, looked up): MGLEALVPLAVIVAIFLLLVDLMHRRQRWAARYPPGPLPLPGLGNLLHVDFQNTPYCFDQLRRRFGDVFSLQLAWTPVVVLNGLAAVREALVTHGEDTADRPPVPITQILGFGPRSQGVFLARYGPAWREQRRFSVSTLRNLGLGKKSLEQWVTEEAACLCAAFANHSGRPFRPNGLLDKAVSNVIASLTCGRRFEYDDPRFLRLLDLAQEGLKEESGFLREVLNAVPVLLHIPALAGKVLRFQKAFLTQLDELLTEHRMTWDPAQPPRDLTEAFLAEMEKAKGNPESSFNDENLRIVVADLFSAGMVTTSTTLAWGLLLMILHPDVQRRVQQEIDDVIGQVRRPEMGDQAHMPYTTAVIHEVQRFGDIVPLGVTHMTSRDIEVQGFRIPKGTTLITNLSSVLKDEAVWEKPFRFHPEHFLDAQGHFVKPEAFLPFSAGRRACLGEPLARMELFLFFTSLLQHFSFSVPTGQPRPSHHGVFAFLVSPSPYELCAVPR
Cytochrome P450 2C9 (Homo sapiens), sequence (P11712 whole entry, looked up): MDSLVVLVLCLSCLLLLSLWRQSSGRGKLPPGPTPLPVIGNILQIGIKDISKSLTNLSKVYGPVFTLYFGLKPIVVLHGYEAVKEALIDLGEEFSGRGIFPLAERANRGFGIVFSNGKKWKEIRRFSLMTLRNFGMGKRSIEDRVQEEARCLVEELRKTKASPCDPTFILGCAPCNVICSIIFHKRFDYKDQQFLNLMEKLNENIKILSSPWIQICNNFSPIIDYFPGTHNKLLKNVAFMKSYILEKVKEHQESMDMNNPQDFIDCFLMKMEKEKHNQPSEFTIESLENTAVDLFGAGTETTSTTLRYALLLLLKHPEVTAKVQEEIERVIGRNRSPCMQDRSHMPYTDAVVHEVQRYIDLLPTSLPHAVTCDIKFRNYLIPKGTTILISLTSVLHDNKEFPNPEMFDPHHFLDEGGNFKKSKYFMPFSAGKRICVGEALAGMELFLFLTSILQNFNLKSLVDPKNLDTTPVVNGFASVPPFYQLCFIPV
Calcium and integrin-binding protein 1 (Homo sapiens), sequence (Q99828 whole entry, looked up): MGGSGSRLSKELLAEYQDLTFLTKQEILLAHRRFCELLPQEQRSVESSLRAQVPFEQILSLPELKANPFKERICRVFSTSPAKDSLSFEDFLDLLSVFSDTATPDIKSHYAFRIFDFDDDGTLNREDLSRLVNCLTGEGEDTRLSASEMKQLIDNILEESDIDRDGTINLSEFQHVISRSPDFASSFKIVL
Rap guanine nucleotide exchange factor 4 (Homo sapiens), sequence (Q8WZA2 whole entry, looked up): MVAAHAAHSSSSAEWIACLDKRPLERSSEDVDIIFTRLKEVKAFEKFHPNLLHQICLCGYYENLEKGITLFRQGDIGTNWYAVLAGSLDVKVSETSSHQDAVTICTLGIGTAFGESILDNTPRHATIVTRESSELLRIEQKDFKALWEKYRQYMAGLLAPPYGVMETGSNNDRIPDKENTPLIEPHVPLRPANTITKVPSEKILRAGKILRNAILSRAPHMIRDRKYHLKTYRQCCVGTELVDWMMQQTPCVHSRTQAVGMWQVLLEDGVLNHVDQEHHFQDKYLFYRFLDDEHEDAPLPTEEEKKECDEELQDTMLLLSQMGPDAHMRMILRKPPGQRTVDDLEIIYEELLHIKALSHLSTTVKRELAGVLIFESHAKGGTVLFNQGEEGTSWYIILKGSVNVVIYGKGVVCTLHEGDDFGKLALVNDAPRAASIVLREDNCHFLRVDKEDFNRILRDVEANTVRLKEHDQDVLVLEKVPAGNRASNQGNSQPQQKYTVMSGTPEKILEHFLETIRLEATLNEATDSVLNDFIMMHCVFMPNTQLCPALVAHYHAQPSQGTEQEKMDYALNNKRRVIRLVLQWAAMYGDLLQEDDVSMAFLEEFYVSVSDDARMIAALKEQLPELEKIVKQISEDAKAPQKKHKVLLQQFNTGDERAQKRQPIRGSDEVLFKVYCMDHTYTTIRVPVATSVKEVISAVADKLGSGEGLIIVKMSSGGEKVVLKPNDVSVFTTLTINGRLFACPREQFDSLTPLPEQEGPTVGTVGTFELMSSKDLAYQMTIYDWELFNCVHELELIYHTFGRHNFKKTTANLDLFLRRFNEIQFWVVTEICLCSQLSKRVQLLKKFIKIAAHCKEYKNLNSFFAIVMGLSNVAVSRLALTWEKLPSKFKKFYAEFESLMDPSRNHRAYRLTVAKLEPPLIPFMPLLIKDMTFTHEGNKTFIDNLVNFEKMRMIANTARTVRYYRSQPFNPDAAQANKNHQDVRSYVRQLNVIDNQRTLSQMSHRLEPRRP
Rap guanine nucleotide exchange factor 3 (Homo sapiens), sequence (O95398 whole entry, looked up): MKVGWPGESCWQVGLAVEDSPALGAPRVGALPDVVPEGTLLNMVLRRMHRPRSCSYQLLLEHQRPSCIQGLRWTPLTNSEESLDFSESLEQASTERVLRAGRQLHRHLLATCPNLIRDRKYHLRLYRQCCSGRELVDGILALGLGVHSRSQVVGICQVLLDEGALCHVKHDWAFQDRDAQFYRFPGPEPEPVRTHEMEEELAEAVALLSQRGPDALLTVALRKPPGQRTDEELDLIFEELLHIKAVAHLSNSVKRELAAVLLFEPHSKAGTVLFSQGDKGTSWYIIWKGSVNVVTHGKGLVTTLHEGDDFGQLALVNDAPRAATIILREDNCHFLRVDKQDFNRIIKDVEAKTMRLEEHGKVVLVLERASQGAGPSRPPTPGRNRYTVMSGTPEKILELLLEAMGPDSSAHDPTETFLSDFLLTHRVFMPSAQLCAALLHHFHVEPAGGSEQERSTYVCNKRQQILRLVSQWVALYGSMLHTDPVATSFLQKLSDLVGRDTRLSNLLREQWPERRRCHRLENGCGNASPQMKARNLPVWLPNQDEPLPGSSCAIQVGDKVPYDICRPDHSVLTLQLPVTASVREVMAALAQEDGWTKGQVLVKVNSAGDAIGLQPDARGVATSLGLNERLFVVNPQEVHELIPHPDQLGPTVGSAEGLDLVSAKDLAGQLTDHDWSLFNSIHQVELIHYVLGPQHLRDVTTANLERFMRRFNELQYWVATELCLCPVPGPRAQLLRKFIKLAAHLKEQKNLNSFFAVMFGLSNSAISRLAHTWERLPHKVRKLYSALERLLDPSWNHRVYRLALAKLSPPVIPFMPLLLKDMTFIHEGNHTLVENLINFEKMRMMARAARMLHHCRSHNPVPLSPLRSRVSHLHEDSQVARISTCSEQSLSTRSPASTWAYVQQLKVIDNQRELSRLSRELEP

Row | Compound | outcome [1] | Potency [2] | Potency [3] | Potency [4] | Potency [5] | Potency [6] | Potency [7] | Potency [8] | Potency [9] | Potency [10] | Potency [11]
1 | C/C(=C1\CCOC(=O)S1)N(C=O)Cc1cnc(C)nc1N | inactive | inactive | inactive | inactive | inactive | inactive | inactive | – | – | – | –
2 | CCC(=O)Oc1ccc2c(c1)CC[C@@H]1[C@@H]2CC[C@@]2(C)[C@H]1C[C@@H](OC(=O)CC)[C@@H]2OC(=O)CC | inactive | inactive | inactive | inactive | 8.71 µM (active) | – | – | – | – | – | –
3 | COc1cc(NS(=O)(=O)c2ccc(N)cc2)nc(C)n1 | inactive | inactive | inactive | inactive | inactive | inactive | inactive | – | – | – | –
4 | CC[N+](CC)(CC)CCOC(=O)C(C1CCCC1)C1CCCC1 | inactive | inactive | inactive | – | inactive | 21.1 µM (active) | – | 3.09 µM (active) | – | – | –
5 | O=C1NCCN1CCN1CCC(c2cn(-c3ccc(F)cc3)c3ccc(Cl)cc23)CC1 | inactive | inactive | inactive | 11.2 µM (active) | – | 3.76 µM (active) | 2.11 µM (active) | – | – | – | –
6 | CC[C@@H]([C@H](C)O)n1ncn(-c2ccc(N3CCN(c4ccc(OC[C@@H]5CO[C@@](Cn6cncn6)(c6ccc(F)cc6F)C5)cc4)CC3)cc2)c1=O | inactive | inactive | inactive | – | – | – | – | inactive | – | – | –
7 | CC(C)Cc1ccc(C(C)C(=O)OCc2ccccn2)cc1 (configuration not stated) | inactive | inactive | inactive | inactive | – | inactive | inactive | – | – | – | –
8 | C[N+](C)(CCOc1ccccc1)Cc1cccs1 | inactive | inactive | inactive | inactive | – | – | 26.6 µM (active) | 0.123 µM (active) | – | – | –
9 | CC(C)(C)CC(=O)OCC(=O)[C@@]1(O)CC[C@H]2[C@@H]3CCC4=CC(=O)C=C[C@]4(C)[C@H]3[C@@H](O)C[C@@]21C | inactive | inactive | inactive | inactive | – | 21.1 µM (active) | 0.0531 µM (active) | – | – | – | –
10 | CC1(C)OC(=O)Nc2ccc(Br)cc21 | inactive | inactive | inactive | inactive | inactive | inactive | inactive | – | – | – | –
11 | CC(=O)[C@@]1(O)CC[C@H]2[C@@H]3C[C@H](C)C4=CC(=O)CC[C@]4(C)[C@H]3CC[C@@]21C | inactive | inactive | inactive | inactive | – | 23.7 µM (active) | 15 µM (active) | – | – | – | –
12 | CN1CCN(N)CC1 | inactive | inactive | inactive | inactive | – | inactive | inactive | inactive | – | – | –
13 | Nc1ccc(C(=O)N2CC3CC(CN(Cc4ccccc4)C3)C2)cc1 | inactive | inactive | inactive | inactive | inactive | inactive | inactive | – | – | – | –
14 | CC[N+]1(CC)CCC(=C(c2ccccc2)c2ccccc2)C1C (configuration not stated) | inactive | inactive | inactive | – | inactive | – | – | 1.74 µM (active) | – | – | –
15 | O=C(O)Cc1ccc(OCCNC[C@H](O)c2ccccc2)cc1 | inactive | inactive | inactive | inactive | inactive | – | – | – | – | – | –
16 | O=C(c1ccco1)N1CCNCC1 | inactive | inactive | inactive | – | inactive | inactive | inactive | inactive | – | – | –
17 | CC[C@@]1(O)C(=O)OCc2c1cc1n(c2=O)Cc2c-1nc1ccccc1c2/C=N/OC(C)(C)C | inactive | inactive | inactive | – | – | inactive | inactive | – | – | – | –
18 | O=C(OCCN1CCOCC1)c1cccnc1Nc1cccc(C(F)(F)F)c1 | inactive | inactive | inactive | – | – | inactive | inactive | – | – | – | –
19 | Cc1nc(N)nc(N)c1-c1ccc(Cl)c(Cl)c1 | inactive | inactive | inactive | – | inactive | 0.266 µM (active) | 0.299 µM (active) | 0.871 µM (active) | – | – | –
20 | CCCCCC[C@@H](CCC)C(=O)O | inactive | inactive | inactive | – | inactive | inactive | inactive | inactive | – | – | –
21 | O=C1Cc2cc(Cl)ccc2N1 | inactive | inactive | inactive | – | 11 µM (active) | inactive | inactive | – | – | – | –
22 | Cc1cc(OCCOCC[N+](C)(C)Cc2ccccc2)ccc1C(C)(C)CC(C)(C)C | inactive | inactive | inactive | – | – | 1.19 µM (active) | 1.19 µM (active) | 7.76 µM (active) | – | – | –
23 | O=C(CS(=O)Cc1ccco1)NC/C=C\COc1cc(CN2CCCCC2)ccn1 (configuration not stated) | inactive | inactive | inactive | – | – | inactive | inactive | – | – | – | –
24 | CCCCC(CC)COC(=O)c1ccccc1C(=O)O (configuration not stated) | inactive | inactive | inactive | – | 6.26 µM (active) | inactive | – | – | – | – | –
25 | OCCc1ccccc1 | inactive | inactive | inactive | – | inactive | inactive | inactive | – | – | – | –
26 | CCCCCN(CCCOC)C(=O)C(CCC(=O)O)NC(=O)c1ccc(Cl)c(Cl)c1 (configuration not stated) | inactive | inactive | inactive | – | – | inactive | inactive | inactive | – | – | –
27 | COC(=O)C1=C(C)NC(COC(N)=O)=C(C(=O)OC(C)C)C1c1cccc(Cl)c1Cl (configuration not stated) | inactive | inactive | inactive | – | 4.36 µM (active) | 18.8 µM (active) | 11.9 µM (active) | 19.5 µM (active) | inactive | inactive | 44.1 µM (active)
28 | C[C@H]1C[C@H]2[C@@H]3CCC4=CC(=O)C=C[C@]4(C)[C@H]3C(=O)C[C@]2(C)[C@@]1(O)C(=O)CO | inactive | inactive | inactive | – | 15.1 µM (active) | inactive | inactive | inactive | – | – | –
